# Screen size: about 320,000 compounds; about 2,100 (0.66%) were called active. About 53% were inconclusive and are not listed. Calls follow the shape of the dose curve; as a rule, active = well fitted inhibition curve with a large enough effect in the signal ratio, with a control signal flat (not every such curve was filed as active); inconclusive = small, poorly fitted or top-dose-only effect, or effect the other way, or a change in a side signal; inactive = flat fitted curve, though single readings scatter; the % refers to the signal ratio. For the sample, actives were picked, then their nearest neighbours and some compounds at random.
# Test: qHTS Assay for Lipid Storage Modulators in Drosophila S3 Cells;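 as to cell number change: cells counted by Cell Tracker Red CMTPX staining in the red channel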; as to lipid storage change, negative = inhibition: % is scaled to controls: 0 for no effect and ±100 for the full control effect
# Details: BODIPY lipid droplet fluorescence, 18-24 h, cells fed with added oleic acid; cell number change: measured here: cell count max response; series mostly up to 46.1 µM; lipid storage change, negative = inhibition: at the top concentration
# Summary of the method: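 Drosophila S3 cells got compounds at several concentrations plus oleic acid (400 uM solution). Laser-scanning cytometry with 488 nm excitation read lipid droplets at 500-530 nm and cells at 575-640 nm. Percent activity was relative to 20 uM Triacsin C.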
# Potency is read from the fitted curve at half-maximal effect.
SMILES,"lipid storage change, negative = inhibition",cell number change [%],outcome,Potency
O=C(Nc1ncccn1)c1cccc(F)c1,20.9% (inactive),-18.7,,
Cc1cc(C)n(-c2ccc(C(=O)NC3CCCCC3)cc2)n1,14.6% (inactive),17.4,,
CC(Oc1cc2oc(=O)c3c(c2cc1Cl)CCC3)C(=O)NCCN1CCOCC1 (stereo not drawn),-12.3% (inactive),9.27,,
O=C(NCc1ccccc1F)c1ccc(S(=O)(=O)N2CCCCCC2)cc1,,11.4,,18.4 µM (active)
C=CCn1c(SCC(=O)NC(=O)c2cccc([N+](=O)[O-])c2)nnc1-c1ccccc1F,-0.693% (inactive),-9.47,,
COc1cc(/C=C2/C(=N)N3N=C(C)SC3=NC2=O)ccc1OS(=O)(=O)c1ccc(C)cc1,,-5.04,inactive,
c1ccc(-c2cn(C[C@H]3CC[C@@H]([C@@H]4CC[C@H](Cn5cc(-c6ccccc6)nn5)O4)O3)nn2)cc1,-0.0556% (inactive),-7.49,,
COc1ccc(/C(C)=C2\SC(=S)N(CCC(=O)O)C2=O)cc1,,7.05,,16.4 µM (active)
Cc1cc(C)c(-c2cc(C(=O)Nc3cc(C)ccc3C)[nH]n2)c(O)c1,-1.74% (inactive),2.08,,
CCN1CCN(Cc2ccc(NC(=O)c3ccc(C)c(NC(=O)c4ccnnc4)c3)cc2C(F)(F)F)CC1,,,inactive,
COC(=O)c1ccccc1NC(=O)c1cccnc1,-6.62% (inactive),10.2,,
O=C(/C=C/c1ccc2c(c1)OCO2)Nc1nncs1,2.26% (inactive),12.8,,
CS(=O)(=O)Nc1ccc(S(=O)(=O)NCCc2ccccc2)cc1,,,inactive,
CC1=CC(C)(C)N(C(=O)CSc2nnc(N)s2)c2cc(C)c(C)cc21,,6.05,inactive,
COc1cc(Cl)c(S(=O)(=O)NCCCn2ccnc2)cc1Cl,-3.68% (inactive),29,,
CCN1C(=O)[C@H]2[C@@H](c3ccc(-c4ccccc4)cc3)N3CCCC[C@@]3(C(=O)OC)[C@H]2C1=O,,,inactive,
Cc1ccc(NC(=O)CSCC(=O)N2CCN(Cc3ccc4c(c3)OCO4)CC2)cc1,,21.6,inactive,
NC(=O)c1ccc(NC(=O)CSc2nnc(-c3ccccn3)n2N)cc1,0.594% (inactive),1.07,,
CCOC(=O)C1CCCN(CCC(C)c2ccccc2)C1 (stereo not drawn),13.5% (inactive),2.31,,
COc1ccc(-n2ncc3c2CC(C)(C)CC3NC(=O)c2ccc(OC)o2)cc1 (stereo not drawn),1.29% (inactive),-8.87,,
COC(=O)c1cccc(NC(=O)C(C)(C)C)c1,-0.0627% (inactive),-0.276,,
Fc1ccc(N/N=C(/c2ccccc2)c2ccccn2)cc1,8.3% (inactive),9.54,,
CCn1c(SCC(=O)N(C)C2CCS(=O)(=O)C2)nnc1-c1ccccc1 (stereo not drawn),-21% (inactive),-11.5,,

SMILES,"lipid storage change, negative = inhibition",cell number change [%],outcome,Potency
COC(=O)c1ccc(COC(=O)C2CC(O)CN2S(=O)(=O)c2ccc([N+](=O)[O-])cc2)cc1 (stereo not drawn),-0.843% (inactive),2.24,,
CN1CCN(S(=O)(=O)c2ccc(Nc3cccc(Cl)c3)c([N+](=O)[O-])c2)CC1,10.8% (inactive),8.16,,
COc1ccc(OC)c(NC(=O)NCCc2cccc(Cl)c2)c1,12.6% (inactive),4.18,,
CCc1cc[n+](C2=C([O-])c3ccccc3C(=O)/C2=N\S(=O)(=O)c2cccs2)cc1,,2.59,,1.84 µM (active)
O=C(C1=C(O)C(=O)N(CC2CCCO2)C1c1cccc(Cl)c1)c1ccco1 (stereo not drawn),,-5.86,,0.82 µM (active)
CCCCN(C(=O)c1cccc(S(=O)(=O)N2CC(C)OC(C)C2)c1)c1c(N)n(CCCC)c(=O)[nH]c1=O (stereo not drawn),7.24% (inactive),6.37,,
COCCCn1c(C)nnc1-c1cnn(-c2ccccc2)c1N,10.4% (inactive),22.6,,
COC(=O)C1=C(C)N(C2CCCC2)C(=O)C1(NC(C)=O)C(F)(F)F (stereo not drawn),,,inactive,
COc1ccc(-c2csc3ncn(-c4cccc(C)c4)c(=O)c23)cc1OC,9.43% (inactive),14.7,,
Cc1cc(NC(=O)c2cccc(F)c2)no1,-3.93% (inactive),9.9,,
C/C(=N\O)C(=O)Nc1ccccc1,12.5% (inactive),5.48,,
CC(C)CCn1c(=O)c2sccc2n2c(CCCC(=O)N3CCC(N4CCCCC4)CC3)nnc12,,,inactive,
O=C(O)COc1ccc(/C=N/NC(=O)c2ccccc2Br)cc1,-20% (inactive),-13.2,,
Cc1ccc(S(=O)(=O)N2CCOC2CNC(=O)C(=O)NCCc2c[nH]c3ccccc23)cc1 (stereo not drawn),6.05% [at 9.22 µM] (inactive),24.7,,
COCCOC(=O)c1c(NC(=O)CN(C)c2ccccc2)sc(C(N)=O)c1C,-6.17% (inactive),,,
OC(CN1CCN(Cc2ccccc2)CC1)c1ccc(F)cc1 (stereo not drawn),2.63% (inactive),22.1,,
Cc1ccc(-c2ccc(CCC(=O)O)n2Cc2ccco2)cc1,1.97% (inactive),19.5,,
CN(C)CCCNCCCNC(=O)c1ccncc1,,10.5,inactive,
COc1cc(CNCCSc2nnnn2C)cc(Br)c1OCc1ccccc1,7.07% (inactive),-4.04,,
Cc1ccc(C)c(OCCC(=O)Nc2cccc(S(=O)(=O)N3CCCCC3)c2)c1,,-9.88,,7.31 µM (active)
CC(OC(=O)C1CC(=O)N(Cc2ccco2)C1)C(=O)Nc1ccc(F)cc1Cl (stereo not drawn),-1.45% (inactive),-0.141,,
COc1ccc(-c2csc(NC(=O)CN3C(=O)C4CCCCC4C3=O)n2)c(OC)c1 (stereo not drawn),-15.1% (inactive),-28.9,,
O=C(Nc1nnc(C2=COCCO2)o1)c1ccc(S(=O)(=O)N2CCOCC2)cc1,4.23% (inactive),17.2,,

SMILES,"lipid storage change, negative = inhibition",cell number change [%],outcome,Potency
CCC1CCCCN1CCCNC(=O)C1CCCN(c2nn3c(=O)cc(C)nc3s2)C1 (stereo not drawn),,,inactive,
C=C(C)Cn1c(CCNC(=O)c2ccco2)nc2ccccc21,,15.2,,0.517 µM (active)
O=C1/C(=C\c2cccs2)Sc2ccc3ccccc3c21,,-14.8,,16.4 µM (active)
O=C1OCCN/C1=C\C(=O)c1ccc(Cl)cc1,4.76% (inactive),19.7,,
Cn1c(=O)c2sccc2n2c(CCCC(=O)N3CCCCC3)nnc12,,-19.4,,10.3 µM (active)
O=C(CN1CCC(C(=O)c2ccc(F)cc2)CC1)Nc1ccc(F)cc1,-21.6% (inactive),-11.2,,
Nc1nc(COc2ccc(F)cc2Cl)nc(N2CCCCC2)n1,2.08% (inactive),,,
O=C(Nc1ccc2ccccc2c1)c1ccc(Cl)cc1,,-18.8,,1.3 µM (active)
COc1cc(OC)cc(C(=O)/C=C2\Sc3ccccc3N2C)c1,0.116% (inactive),2.87,,
Cc1ccccc1NS(=O)(=O)c1ccc(NS(=O)(=O)c2cccs2)cc1,,22.7,inactive,
COc1ccccc1NC(=S)NCc1ccc(S(N)(=O)=O)cc1,4.94% (inactive),6.14,,
COc1ccc(-c2csc3ncnc(N4CCN(S(=O)(=O)c5ccccc5C#N)CC4)c23)cc1,,-21.2,,7.31 µM (active)
COC(=O)c1c(NC(=O)c2ccco2)sc2c1CCN(C(C)=O)C2,,-25.8,,7.31 µM (active)
CCCCCC/C=N/Nc1nnc(Cc2ccc(OC)c(OC)c2)c(=O)[nH]1,,,inactive,
CC1(C)CC2CC(C)(CN2C(=O)c2cc(-c3ccc(O)cc3)on2)C1 (stereo not drawn),,16.1,,0.92 µM (active)
CC(=O)c1nnn(-c2ccccc2C#N)c1C,-0.571% (inactive),25.6,,
O=C(c1ccc([N+](=O)[O-])o1)N1CCN(Cc2ccccc2)CC1,,-14.3,,25.9 µM (active)
O=[N+]([O-])c1cc([N+](=O)[O-])c(N2CCCCCC2)cc1NCCO,-14% (inactive),-19.4,,
CC(C)(C)OC(=O)N[C@@H](CCCCNC(=O)OCc1ccccc1)c1nnc([C@H](CCCCNC(=O)OCc2ccccc2)NC(=O)OC(C)(C)C)o1,-36.4% (inactive),-3.75,,
CC(C)=C1C2CCC1C(C(=O)NCCc1ccccc1)C2C(=O)O (stereo not drawn),5.32% (inactive),6.84,,
O=C(N/N=C/c1cccc(F)c1)c1csc2c1CCCC2,2.18% (inactive),1.41,,
CCCCS(=O)(=O)N1CCCC(C(=O)NCCc2ccccc2)C1 (stereo not drawn),-13.4% (inactive),-7.87,,
O=C(NNc1cccc(Cl)n1)Nc1ccc(Cl)cc1,17.2% (inactive),-10.7,,

SMILES,"lipid storage change, negative = inhibition",cell number change [%],outcome,Potency
O=C(CCCCC(=O)NCCc1ccccc1)NCCc1ccccc1,-26.6% (inactive),-15.5,,
O=C(CCCc1nc2ccccc2s1)N1CCN(c2ccccc2F)CC1,2.32% (inactive),22.1,,
CCn1c(SCC(=O)N2CCCC2)nc2ccccc2c1=O,8.17% (inactive),-13.8,,
CCOC(=O)C1CCN(c2ccc([N+](=O)[O-])cc2)CC1,-22.6% (inactive),-12,,
COCCCN(C(=O)c1ccccc1F)c1nc(-c2ccc(OC)cc2)cs1,,7.94,inactive,
O=C1CCCN1c1ccc(S(=O)(=O)N2CCCCC2)cc1[N+](=O)[O-],,14.2,inactive,
Cc1cccc(C)c1NC(=O)CN(C)C(=O)c1cccc(S(=O)(=O)N2CCN(C)CC2)c1,-25% [at 0.0737 µM] (inactive),10.4,,
COc1cccc(CNC(=O)CCl)c1,,5.99,inactive,
CN(Cc1c(C(=O)N/N=C/c2ccccc2)nnn1-c1nonc1N)c1ccccc1,,-11.2,,4.61 µM (active)
Cc1[nH]n(-c2ccccc2)c(=O)c1N=Nc1ccc(Cl)cc1,,-10.2,,9.2 µM (active)
COCC(C)NC(=O)C(C)N1c2cccc3cccc(c23)S1(=O)=O (stereo not drawn),-19% (inactive),3.31,,
O=C(N/N=C/c1ccsc1)c1ccc2c(c1)OCO2,20% (inactive),17,,
COc1ccc(S(=O)Cc2ccc(C(=O)NC3CC3)o2)cc1 (stereo not drawn),12% (inactive),13.8,,
CCCCC(C)(O)C/C=C/[C@H]1[C@H](O)CC(=O)[C@@H]1CCCCCCC(=O)OC (stereo partly drawn),,-1.2,,23.1 µM (active)
CN1CCC(N(C)C(=S)NC(=O)C23CC4CC(CC(C4)C2)C3)CC1,-6.23% (inactive),-1.68,,
COc1ccc(NC(C)=O)cc1S(=O)(=O)NC(Cc1ccccc1)C(=O)O (stereo not drawn),17.4% (inactive),-4.53,,
Cc1nn(C)cc1-c1csc(N)n1,-5.77% (inactive),19,,
O=[N+]([O-])c1ccc(NC(=S)N2CCOCC2)cc1,-4.46% (inactive),-10.6,,
COCCCNC(=O)c1c(-c2ccccc2)noc1C,9.31% (inactive),19.6,,
COc1ccc(C)cc1NC(=O)C1CCN(S(=O)(=O)c2cccc3cccnc23)CC1,,-24.8,,10.3 µM (active)
COc1ccccc1NC(=O)c1ccc(-n2ccnc2)c([N+](=O)[O-])c1,9.53% (inactive),13,,
CCOc1cc(C(=S)N2CCN(C)CC2)ccc1OCC(=O)N1CCOCC1,12.5% (inactive),-0.877,,
